An excerpt weighted towards active compounds, which were near 2.9% of everything screened.
PME-1 inh: PME-1 (human) inhibition; inhibition, % at 5.9 µM; recombinant PME-1, FP-Rh probe fluorescence polarization; AID 2130; actives 0.53% (n = 320,000);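 active = inhibition above the campaign mean of all compounds plus 3 SD, cut at about 26% in these data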;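 also: competitive labeling of PME-1 active site by serine hydrolase directed probe; 0% = PME-1 with DMSO and 100% = wells lacking PME-1 enzyme; inhibitors block probe labeling so polarization falls and inhibition rises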
Fam108B inh: Fam108B inhibition, counter-screen for RBBP9 inhibitors | inhibition, % at 9.51 µM | recombinant Fam108B, FP-Rh probe fluorescence polarization | actives 0.33% (n = 300,000);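 active = inhibition above the screen mean inhibition plus 3 SD, computed separately per campaign, cut at about 18% in these data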;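 also: inhibitors lower polarization as less probe binds the enzyme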
PAFAH1B3 inh: blocks human PAF acetylhydrolase 1B catalytic subunit 3. inhibition, % at 3.39 µM. Q15102. AID 492972. recombinant PAFAH1B3, FP-rhodamine probe, fluorescence polarization. actives 0.28% (n = 340,000);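 active = inhibition above the screen-wide average of all tested compounds plus 3 SD, cut at about 25% in these data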;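 also: 0% = enzyme with DMSO only and 100% = wells lacking PAFAH1B3 protein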
Target sequence (Q15102 whole entry, looked up): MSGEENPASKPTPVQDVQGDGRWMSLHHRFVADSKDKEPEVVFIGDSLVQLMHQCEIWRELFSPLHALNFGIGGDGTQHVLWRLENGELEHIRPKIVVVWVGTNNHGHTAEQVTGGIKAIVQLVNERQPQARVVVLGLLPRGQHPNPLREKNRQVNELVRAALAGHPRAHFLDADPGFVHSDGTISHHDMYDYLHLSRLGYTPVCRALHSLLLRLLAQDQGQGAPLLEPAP
PAFAH1B2 FP inh: PAFAH1B2 (human) inhibition; actives 1.2% (n = 340,000); recombinant PAFAH1B2, FP-rhodamine activity probe, fluorescence polarization; inhibition, % at 3.39 µM; AID 492953;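 active = inhibition above the mean of all tested compounds plus 3 SD, cut at about 24% in these data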;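 also: 0% = enzyme with DMSO and 100% = wells lacking PAFAH1B2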
PAFAH2 FP inh: PAFAH2 (human) inhibition | actives 0.99% (n = 340,000) | AID 492956 | inhibition, % at 3.39 µM | recombinant PAFAH2, FP-rhodamine activity probe, fluorescence polarization | Q99487;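 active = inhibition above the mean over all tested compounds plus 3 SD, cut at about 30% in these data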;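 also: inhibitors block probe labeling of enzyme so polarization drops; 0% = enzyme with DMSO and 100% = wells lacking PAFAH2 protein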
pPAFAH FP inh: pPAFAH (human) enzyme inhibition | AID 463082 | actives 1.5% (n = 330,000) | Q13093 | inhibition, % at 3.39 µM | recombinant pPAFAH, FP-rhodamine probe fluorescence polarization;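 active = inhibition above the mean inhibition across the screen plus 3 SD, cut at about 25% in these data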;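 also: inhibitors block binding of the rhodamine activity-based probe so polarization drops; 0% = enzyme with DMSO and 100% = wells lacking pPAFAH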
Target sequence (Q13093 whole entry, looked up): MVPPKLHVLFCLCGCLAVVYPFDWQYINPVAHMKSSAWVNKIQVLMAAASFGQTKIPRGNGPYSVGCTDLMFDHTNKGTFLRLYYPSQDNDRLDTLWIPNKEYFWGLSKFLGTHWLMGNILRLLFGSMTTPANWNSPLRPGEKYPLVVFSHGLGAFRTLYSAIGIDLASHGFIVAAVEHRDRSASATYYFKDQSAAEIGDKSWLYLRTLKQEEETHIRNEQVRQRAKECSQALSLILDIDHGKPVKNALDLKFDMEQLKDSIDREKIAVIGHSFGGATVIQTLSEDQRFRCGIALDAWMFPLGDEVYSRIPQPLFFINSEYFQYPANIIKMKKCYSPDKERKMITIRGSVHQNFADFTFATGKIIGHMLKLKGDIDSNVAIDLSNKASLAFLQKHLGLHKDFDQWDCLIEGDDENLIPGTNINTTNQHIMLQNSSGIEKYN
Numbers without * were called inactive; · = not tested or not shown.

SMILES	PME-1 inh	Fam108B inh	PAFAH1B3 inh	PAFAH1B2 FP inh	PAFAH2 FP inh	pPAFAH FP inh
COC(=O)CCCC1=CC2=CC(=O)C(C)(OC(=O)c3cccs3)C(=O)C2=CN1CCc1ccccn1 (stereo not given)	2.1	4.2	7.9	-1.6	0.4	2.6
COc1ccc(C(=O)NCC(=O)OCC(=O)N2CC(C)OC(C)C2)cc1OC (stereo not given)	·	·	6.8	0.9	-2.1	-1.0
CC1CCN(S(=O)(=O)c2ccc(NC(=O)[C@@H]3CCCC[C@@H]3C(=O)O)cc2)CC1	-1.3	5.5	0.7	47.8*	3.7	1.3
COc1ccc(-n2cc(-c3ccccc3)c3c(N4CCN(CCO)CC4)ncnc32)cc1	4.8	7.2	-1.4	-1.4	-0.8	22.7
Cc1cc(C(=O)CSc2nc(N)cc(N)n2)c(C)n1-c1cccc(C(F)(F)F)c1	29.4*	-1.2	5.3	0.4	-5.4	5.7
CC1=NN(c2ccccc2)C(=O)C1C=Nc1ccc(N(C)C)cc1 (stereo not given)	9.9	0.9	·	·	·	34.1*
O=C(CCn1c(=O)[nH]c2ccccc2c1=O)N1CCN(c2cccc(C(F)(F)F)c2)CC1	0.7	-0.1	1.0	30.8*	-24.7	-2.4
CC1(OC(=O)c2cccs2)C(=O)C=C2C=C(c3ccsc3)OC=C2C1=O (stereo not given)	-1.9	5.8	·	·	·	55.6*
CS(=O)(=O)N1CCCC(C(=O)N2CCN(c3cccc(Cl)c3)CC2)C1 (stereo not given)	-6.1	0.2	7.1	5.0	-0.7	4.1
CNCC(O)c1ccc(OC(=O)C(C)(C)C)c(OC(=O)C(C)(C)C)c1 (stereo not given)	3.1	1.1	1.2	27.0*	-0.4	2.9
CC1CCN(c2ccc(C(=O)O)cc2NS(=O)(=O)c2ccc(Br)cc2)CC1	3.6	4.8	7.1	28.2*	10.5	3.4
CCCCN1CC(COCc2ccccc2)Oc2cccc(Oc3cc(C)c(C)c(C)c3)c2S1(=O)=O (stereo not given)	·	·	7.0	2.5	-11.2	·
CCOC(=O)Cc1csc(NC(=O)c2sc3nc4cc(C)ccc4cc3c2N)n1	45.7*	3.5	4.1	3.4	6.0	24.1
CCN(CC)CCNC(=O)c1cc2c(=O)n(C)c3ccccc3c2n1C	1.4	2.2	2.1	-1.2	-0.6	-4.9
CC(=O)c1cccc(NC(=O)c2cc(=O)[nH]c3ccc(S(=O)(=O)N4CCOCC4)cc23)c1	·	·	1.3	-3.8	-4.7	0.9
CC(OC(=O)CCC1CCCCC1)C(=O)Nc1ccc(S(N)(=O)=O)cc1 (stereo not given)	4.2	-1.1	-1.7	2.8	-6.0	0.1
N#C/C(=C\c1ccc(OCc2ccc(Br)cc2)cc1)C(=O)Nc1cccc(C(=O)O)c1	-3.3	-10.7	-7.0	24.2*	-30.9	2.4
N/C(=N\O)c1ccccc1N1CCCCC1	-2.0	-9.9	-1.0	6.9	-2.0	-7.8
Cc1ccccc1C(=O)Nc1cc(NC(=O)c2ccccc2C)cc(C(=O)O)c1	-5.8	-4.6	0.7	2.6	-6.0	0.2
CCCCCCCCN1N=N[C@H]2[C@H]1[C@@H]1C[C@H]2N(C(=O)OC(C)(C)C)O1	·	·	7.0	2.2	-4.0	3.1
Cc1ccc(NC(=O)COC(=O)c2ccc([N+](=O)[O-])s2)c(C)c1	-0.4	3.0	28.1*	16.5	38.5*	10.7
COc1ccc(S(=O)(=O)Nc2cccc(F)c2)cc1C	1.3	-0.7	0.0	-2.9	5.9	26.5*
CCOc1ccccc1-c1c2cc(O)c(=O)cc-2oc2cc(O)c(O)cc12	·	·	119.3*	112.4*	126.8*	·
COc1cccc(CN2CCN(CC(=O)NCCc3ccccc3)CC2)c1	4.0	1.1	11.4	-5.4	1.6	2.2
Cc1ccc(SCC(=O)OCC(=O)N(C)CC(=O)Nc2ccccc2Cl)cc1C	2.3	0.8	7.4	4.5	-0.7	34.4*
SMILES	PME-1 inh	Fam108B inh	PAFAH1B3 inh	PAFAH1B2 FP inh	PAFAH2 FP inh	pPAFAH FP inh
Cc1ccc(C)c(S(=O)(=O)N2CCN(C(=O)CCCc3c[nH]c4ccccc34)CC2)c1	11.6	7.8	2.7	2.7	9.9	8.6
CCc1ccc(C(C(=O)NC2CCCC2)N(C(=O)c2csnn2)C2CC2)cc1 (stereo not given)	-1.7	-4.8	-0.1	10.8	-6.1	4.6
CC12/C(=N/O)C3C4CC5C3/C(=N/O)C1C5C42 (stereo not given)	5.9	2.4	-4.4	0.6	3.4	0.4
COc1ccc(S(=O)(=O)N2CCCCCC2)cc1C(=O)N(C)Cc1ccc(Cl)cc1Cl	16.6	-0.8	-1.4	1.9	7.2	9.2
S=C(NCc1ccc(Cl)cc1Cl)Nc1ccccc1	6.8	-6.5	-4.1	5.8	0.7	33.2*
CCC1C/C(=C\c2cc(OC)c(OC)cc2OC)C(=O)/C(=C/c2cc(OC)c(OC)cc2OC)C1 (stereo not given)	9.9	4.9	4.5	1.8	5.5	14.6
CC(C)n1cc(CN2CCCC(CNS(=O)(=O)c3cccc4cccnc34)C2)cn1 (stereo not given)	-5.0	-1.6	8.5	2.1	7.1	-4.9
O=C(O)c1ccc(-n2nnnc2SCc2ccccc2Br)cc1	4.3	2.9	4.6	27.4*	1.4	1.1
Cc1ccc(SCC(=O)Nc2ccc(N3CCN(C)CC3)c(F)c2)c(C)c1	-0.1	-2.3	-5.0	1.0	-1.9	0.4
CC(NC(=O)C1CCCN(C(=O)c2ccc(Cl)cc2)C1)c1cccc(C(F)(F)F)c1 (stereo not given)	-3.2	·	0.3	-0.7	9.3	2.7
O=S(=O)(Nc1ccc(Br)cc1)c1cccc(NS(=O)(=O)c2cccs2)c1	·	·	-0.5	74.7*	43.3*	·
Cc1cc(/C=C2\SC(=S)NC2=O)c(C)n1-c1ccccc1	-0.5	6.7	·	·	·	30.3*
Oc1ccc(/C=N/n2c(-c3ccco3)csc2=Nc2cccnc2)c(O)c1	20.2	5.4	10.3	9.0	9.7	19.3
COc1ccc(C(=O)COC(=O)c2c(-c3ccccc3)noc2C)c(OC)c1	-3.1	-0.7	6.1	-1.3	-1.6	-4.2
N#Cc1cnc2nc(SCc3ccccc3)nn2c1	0.4	0.3	7.1	10.2	5.4	0.6
C=C1c2cc3c(cc2NC(=S)N1Cc1ccccc1)OCO3	-1.8	3.7	·	·	·	5.0
CC1(OC(=O)c2cccs2)C(=O)C=C2C=C(c3ccc(C#N)cc3)OC=C2C1=O (stereo not given)	6.2	5.6	·	·	·	44.6*
CC(NC(=O)COC(=O)/C=C/c1ccc([N+](=O)[O-])cc1)c1ccccc1 (stereo not given)	-6.9	7.3	-2.2	-3.8	12.3	11.5
O=S(=O)(c1ccc(-c2csc(Nc3ccc(F)cc3)n2)cc1)N1CCCC1	11.5	9.4	7.3	-5.5	-14.3	8.6
O=C(c1ccc(-c2ccc([N+](=O)[O-])cc2)o1)N1CCN(S(=O)(=O)c2cccs2)CC1	6.7	·	3.0	12.3	8.1	17.5
